Records with an inconclusive call do not appear. Where a call stands in place of a potency, no number is given. Calls of active or inactive are those of the source. Calls follow the shape of the dose curve; as a rule, active = well fitted cell-killing curve with a large enough effect in the repeat runs; inconclusive = weak or mixed curves, or effect the other way; inactive = flat fitted curve, though single readings scatter.
test: qHTS RealTime-Glo MT Cell Viability Assay in HEK293 cells - 24 hour (AID 1224886); conditions: RealTime-Glo luminescence; series mostly up to 76.8 µM; also: top concentration of the series differs between compounds; nearly all actives have a fitted effect of over 50% in size
From the text: National Center for Advancing Translational Sciences [NCATS]
NIH Chemical Genomics Center [NCGC]
U.S. Environmental Protection Agency [EPA]
National Institutes of Environmental Health Sciences [NIEHS]
National Toxicology Program [NTP]
U.S. Food and Drug Administration [FDA]
Measure of cell viability is critical in the cell-base assay. Analysis of cell viability is necessary for the characterization of cell responses to cytotoxic drugs and environmental stress. A RealTime-Glo MT Cell Viability Assay to monitor cell viability in real time of continues cell culture during 40 hours of compound treatment was used to screen Tox21 10K library compounds in Hek293 cells. The RealTime-Glo MT Cell Viability Assay is a nonlytic, homogeneous, bioluminescent method to measure cell viability in real time using a simple, plate-based method. The assay involves adding NanoLuc luciferase and a cell-permeant prosubstrate to cells in culture. Viable cells reduce the proprietary prosubstrate to generate a substrate for NanoLuc luciferase. This substrate diffuses from cells into the surrounding culture medium, where it is rapidly used by the NanoLuc Enzyme to produce a luminescent signal. The signal correlates with the number of viable cells, making the assay well suited for cytotoxicity studies.
Tox21 Assay Protocol Summary:
The mixture of Hek293 cell suspension and reagents were dispensed at 600cells/6 ul/well in 1536-well tissue culture treated black solid bottom plates using a Multidrop dispenser. After the assay plates were incubated at a 37 C/5% CO2 incubator for 5 hours, 23 nL of compounds dissolved in DMSO, positive and negative controls was transferred to the assay plate by a pintool work station. The plates were incubated at 37 C for 40 hours. The luminescence intensity were measured at 0h, 8h, 16h, 24h, 32h and 40h time points using ViewLux plate reader during compound treatment.

Structure (SMILES)	Potency	activity change, negative = cytotoxicity
CCOc1ccccc1OCC1CNCCO1 (stereo not given)	inactive	
[O-][n+]1cccc(/C(Cl)=N/OC[C@@H](O)CN2CCCCC2)c1	inactive	
CC(O)CC(C)O (stereo not given)	inactive	
C=CCN1C[C@H](C(=O)N(CCCN(C)C)C(=O)NCC)C[C@@H]2c3cccc4[nH]cc(c34)C[C@H]21	inactive	
CCN(CC)CCN	inactive	
Cc1cc(-c2ccccc2)nnc1NCCN1CCOCC1	inactive	
NCc1ccc(S(N)(=O)=O)cc1	inactive	
CCC(C)OC(C)CC (stereo not given)	inactive	
Cc1ncc([N+](=O)[O-])n1CC(C)O (stereo not given)	inactive	
CC(=O)O[Si](C)(OC(C)=O)OC(C)=O	inactive	
CCC(=O)c1c(O)cc(O)cc1O	inactive	
CCCSSCCC	inactive	
CN(C)CCCO[C@@H]1[C@H]2OC(C)(C)O[C@H]2O[C@@H]1C(O)CO (stereo not given in full)	inactive	
Cc1ccccc1C(N)=O	inactive	
CC(=O)OC(C)=O	inactive	
N[C@@H](CSCCCO)C(=O)O		2.46% [at 15.8 µM] (inactive)
CC(C)=CCC/C(C)=C/COC=O	inactive	
C[C@H]1[C@@H](c2ccccc2)NC(=O)N1C	inactive	
COC(=O)CCCCC(CCSS/C(CCO)=C(\C)N(C=O)Cc1cnc(C)nc1N)SC(C)=O (stereo not given)	inactive	
O=C(Cl)c1ccccc1[N+](=O)[O-]	inactive	

Structure (SMILES)	Potency	activity change, negative = cytotoxicity
C=CCCCC	inactive	
CCn1cc(C(=O)O)c(=O)c2cnc(N3CCCC3)nc21		7.35% [at 6.97 µM] (inactive)
C=CC/C=C/C	inactive	
COCCc1ccccn1	inactive	
NCCOCCN	inactive	
O=C(O)CNC(=O)CNC(=O)CNC(=O)CSC(=O)c1ccccc1	inactive	
OC1(c2ccc(Cl)cc2)CCNCC1	inactive	
C[C@]12CCC(=O)C=C1CC[C@H]1[C@@H]3CC[C@](O)(C(=O)CO)[C@@]3(C)C[C@H](O)[C@@]12F	inactive	
CN1CCOC(c2ccccc2)c2ccccc2C1 (stereo not given)	inactive	
O=C=NCC1CCCC(CN=C=O)C1 (stereo not given)	inactive	
CCCC(=O)OC/C=C(\C)CCC=C(C)C	inactive	
CCC(C)C(=O)OCCc1ccccc1 (stereo not given)	inactive	
CCCCCC(C)O (stereo not given)	inactive	
CCCCCCC1(C)CCC(=O)O1 (stereo not given)	inactive	
Cc1cccc(Cl)c1	inactive	
C=C(C)[C@@H]1CC=C(C)CC1	inactive	
c1ccc(-c2nn[nH]n2)cc1	inactive	
CN(C)CCCCl	inactive	
COC(=O)c1ccccc1C(=O)O	inactive	
O=S(=O)(O)c1ccc2c(N=Nc3ccc(S(=O)(=O)O)c4ccccc34)c(O)c(S(=O)(=O)O)cc2c1		5.55% [at 6.97 µM] (inactive)

— PubChem BioAssay (Tox21)
